The campaign covered roughly 340,000 compounds. About 2,100 (0.62%) were called active.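 The calls were made as follows: active = first-screen hits whose inhibition reached a set limit at any dose in the follow-up dose series; inconclusive = inhibition above the set first-screen limit but never retested; inactive = the rest.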 Not all results are given here. Measured potencies and affinities stand elsewhere.
Target: Rac GTPase-activating protein 1 (Homo sapiens) (UniProt Q9H0H5)
Assay: blockers of MgcRacGAP-driven Rac1 GTP hydrolysis – biochemical, ADP Hunter fluorescence, primary and confirmatory, confirmation (AID 624330);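 also: fluorescence reports GDP produced by GAP-driven GTP hydrolysis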
Details: MgcRacGAP-stimulated Rac1 GTP hydrolysis, at 30 µM, active compounds read high, GST-tagged Rac1 F28L mutant substrate

Rac GTPase-activating protein 1 (Homo sapiens), sequence (Q9H0H5 whole entry, looked up): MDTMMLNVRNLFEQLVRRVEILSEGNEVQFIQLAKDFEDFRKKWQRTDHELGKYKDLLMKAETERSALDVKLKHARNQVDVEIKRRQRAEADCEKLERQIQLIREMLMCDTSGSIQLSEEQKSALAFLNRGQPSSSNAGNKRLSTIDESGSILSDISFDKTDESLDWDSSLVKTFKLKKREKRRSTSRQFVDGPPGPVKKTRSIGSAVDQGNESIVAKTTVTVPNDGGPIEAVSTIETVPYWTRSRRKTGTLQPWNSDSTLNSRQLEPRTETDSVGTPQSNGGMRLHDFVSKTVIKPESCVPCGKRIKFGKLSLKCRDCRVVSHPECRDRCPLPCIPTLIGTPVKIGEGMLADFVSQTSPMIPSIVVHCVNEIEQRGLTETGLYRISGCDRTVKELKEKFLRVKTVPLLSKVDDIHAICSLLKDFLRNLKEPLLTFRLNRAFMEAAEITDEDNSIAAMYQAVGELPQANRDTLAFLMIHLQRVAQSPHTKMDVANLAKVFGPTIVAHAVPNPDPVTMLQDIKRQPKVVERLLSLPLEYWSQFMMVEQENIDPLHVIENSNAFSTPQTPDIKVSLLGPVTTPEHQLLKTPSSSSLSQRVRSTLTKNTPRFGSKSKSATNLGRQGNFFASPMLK

inhibition, inactive:
CCc1cccc(NC(=O)CSc2nnc(Cc3ccc(OC)cc3)c(=O)[nH]2)c1 6.26%, CC(=O)c1cccc(Nc2cc(C)nc3c(C)cc(C)cc23)c1 11%, CC(=O)Nc1cccc2c1C(=O)N(c1ccccc1C)C2=O 9.72%, Cc1ccnc(NC(=O)Cn2c(=O)oc3ccccc32)c1 6.21%, Cc1ccc(NC(=O)CN2C(=O)S/C(=C\c3cccn3C)C2=O)cc1 2.72%, Cn1cccc1/C=C1\SC(=O)N(c2ccc(O)cc2)C1=O 0.13%, N/C(Cc1cccs1)=N\OC(=O)COc1ccc(Br)cc1 0.69%, CN(CC(=O)NCc1ccc(F)cc1)Cc1cccc(Cl)c1 5.16%, CSc1ccc(CN(C)CC(=O)NCc2ccccc2)cc1 4.61%, COc1ccc(CNC(=O)CN(C)Cc2ccc(SC)cc2)cc1 9.14%, COc1ccc(CNC(=O)CCOc2ccc(C(C)(C)C)cc2)cc1 4.83%, Cc1cccc(NC(=O)C2(C)CC3c4ccccc4C2c2ccccc23)c1C (stereo not drawn) 4.55%, CC(C)(C)OC(=O)N[C@@H](Cc1ccccc1)C(=O)NCC1CCC(C(=O)N[C@@H](CC(=O)O)C(=O)O)CC1 (stereo partly drawn) -2.85%, CCOC(=O)N1CCC(N2CCN(S(=O)(=O)c3ccc(OC)cc3)CC2)CC1 20.1%, O=S(=O)(c1ccccc1)N1CCN(C2CCN(Cc3ccccc3)CC2)CC1 9.41%, O=S(=O)(c1ccc(Cl)cc1)N1CCN(C2CCN(Cc3ccccc3)CC2)CC1 2.66%, COc1ccc(S(=O)(=O)N2CCN(Cc3ccccc3)CC2)cc1 5.15%, COc1ccc(S(=O)(=O)N2CCN(C3CCN(Cc4ccccc4)CC3)CC2)cc1 8.39%, CCOC(=O)N1CCC(N2CCN(S(=O)(=O)c3ccc(C)cc3)CC2)CC1 22.2%, COc1ccccc1N1CCN(C2CCN(S(=O)(=O)c3ccc(C)cc3)CC2)CC1 -5.5%, COc1ccccc1N1CCN(C2CCN(S(=O)(=O)c3ccc4ccccc4c3)CC2)CC1 4.9%, O=c1c2ccccc2nnn1CSc1ccccc1F 8.16%, Cc1cccc(C(=O)NCC(=O)NC2CCC(C)CC2)c1 (stereo not drawn) 3.71%, O=C(CSc1c2c(nc3ccccc13)CCC2)N1CCCC1 10.3%, Cc1ccn2cc(CCNC(=O)CC3CCCCC3)nc2c1 16%, O=C(c1cc(Cl)nc2ccccc12)N1CCCCC1 3.41%, CCN(CC)c1ccc(C(=O)Nc2cccc(F)c2)cc1 15.5%, CCN(CC)c1ccc(C(=O)NNC(=O)CCl)cc1 9.55%, Cc1ccc(-c2csc(NC(=O)c3ccccc3F)c2C(=O)O)cc1 5.32%, COc1cccc(COC(=O)c2cc(S(=O)(=O)N3CCCCC3)ccc2N2CCOCC2)c1OC -0.42%, O=S(=O)(Cc1ccccc1)NCCc1ccc(F)cc1 -2.46%, COc1ccc(CNS(=O)(=O)CCNCCc2ccccc2)cc1 6.36%, COc1ccc(CC(=O)NCCN2CCOCC2)cc1 -0.23%, COc1ccc(CCNC(=O)C(=O)NCCCN2CCOCC2)cc1 0.98%, O=C(Cc1ccc(F)cc1)NCCc1ccccc1 -3.3%, COc1ccc(CCNCc2ccc(OCc3ccccc3)cc2)cc1 -1.52%, O=C(c1ccc(Br)o1)N1CC=C(c2ccccc2)CC1 -9.29%, COCCCNC(=O)C1CCCN(S(C)(=O)=O)C1 (stereo not drawn) 4.1%, N=c1c(S(=O)(=O)c2ccc(Br)cc2)cc2c(=O)n3ccccc3nc2n1C1CCCC1 3.79%, N#CCC(=O)Nn1c(=S)[nH]c2ccccc2c1=O 3.15%, CCSCCOC(=O)C1=C(C)NC(=O)NC1c1ccccc1 (stereo not drawn) 2.5%, CCCCNC(=O)CNC(=S)N(Cc1cc(OC)c(OC)c(OC)c1)C1CCCC1 5.07%, COc1ccccc1N1CCN(CCCCOc2ccc(F)cc2)CC1 4.56%, COc1ccc(C(=O)CN2CCN(c3ccc(F)cc3)CC2)cc1 11.7%, COc1ccccc1N1CCN(CCCCCCOc2ccc(F)cc2)CC1 7.05%, COc1ccccc1N1CCN(CCCC(=O)c2ccc(F)cc2)CC1 8.13%, CCN(CC)S(=O)(=O)c1ccc(NC(=O)C(OC)c2ccccc2)cc1 (stereo not drawn) 11.8%, C/C(=N\Nc1ccccn1)c1ccc(C#N)cc1 6.31%, Cc1nn(CC(=O)N2CCc3ccccc3C2)c(C)c1[N+](=O)[O-] 4.25%, Nc1ccc(-c2nc3cc(N)ccc3o2)cc1 17.5%, Nc1ccc(-c2nc3ccccc3o2)cc1 4.77%, COc1ccc(CC(=O)OCC(=O)NCc2ccc(Cl)cc2)cc1 -11.6%, COc1cccc(NC(=O)COC(=O)c2ccccc2C(=O)N2CCN(c3ccccc3)CC2)c1 -5.54%, Cc1ccccc1N(CC(=O)N1CCCC1)S(=O)(=O)c1ccc(Cl)cc1 5.47%, CCOc1ccc2nc(-c3ccccc3)nc(SCC(=O)Nc3ncc(C)s3)c2c1 -5.25%, O=C(COc1ccc2c3c(c(=O)oc2c1)CCC3)N1CCCC1 11.2%, CSc1ncccc1C(=O)NCC1CCCCC1 6.8%, COc1cc2c(cc1NC(=O)C(F)(F)F)-c1ccc(NC(=O)C(F)(F)F)cc1C2 4.33%, CC(C)C(=O)Nc1ccc2c(c1)Cc1cc(NC(=O)C(C)C)ccc1-2 12.2%, COc1ccc(NC(=O)CCNC(=O)c2ccccc2Cl)cc1OC 9.17%, COc1cccc(/C=N/NC(=O)CCc2ccccc2)c1 8.09%, COc1cc(C(=O)N/N=C/c2ccc(OC(=O)c3ccccc3Cl)c(OC)c2)ccc1O 17.8%, CCOc1ccc(/C=N\NC(=O)CC(=O)NCCc2ccccc2)cc1 13%, COc1ccc(/C=N/NC(=O)CCc2ccccc2)cc1O 26.6%, Cc1ccc(/C=N\NC(=O)CC(=O)NCCc2ccccc2)cc1 -1.99%, COc1ccc(/C=N\NC(=O)CNC(=O)C(c2ccccc2)c2ccccc2)cc1[N+](=O)[O-] -25.7%, O=C(CNC(=O)C(c1ccccc1)c1ccccc1)N/N=C\c1cccc(O)c1 6.95%, COCCN(C(=O)COC(=O)c1ccc(Br)o1)c1c(N)n(Cc2ccccc2)c(=O)[nH]c1=O 7.5%, O=c1[nH]c(CSc2ncccn2)nc2c1cnn2-c1ccccc1 9.39%, Fc1ccc(-n2cc(CNCCc3cccnc3)c(-c3ccccc3Cl)n2)cc1 5.92%, C=CC[C@@H](CC(=O)N(CCO)Cc1ccccc1)C(=O)N[C@H](COC(=O)[C@@H](CC=C)Cc1ccc(F)cc1)C(C)(C)C 4.96%, CC1(C)CC(=O)C(CC2C(=O)CC(C)(C)CC2=O)C(=O)C1 12.9%, COC(=O)c1cccnc1SCc1ccccc1 3.27%, CCOc1ncccc1C(=O)Nc1cccc(S(=O)(=O)N2CCOCC2)c1 3.19%, COC(=O)CCNC(=O)Cn1cnc2sc3c(c2c1=O)CCCC3 3.18%, CC1(C)CC(=O)N(Cc2ccccc2)C(=O)C1 2.51%, O=C(NCCc1ccc(F)cc1)C(=O)NCC1CCCN1S(=O)(=O)c1cccs1 (stereo not drawn) -7.17%, COc1ccc(/C=N/NC(=O)/C(=C/c2ccccc2)CCO)cc1 8.48%, COC(=O)c1ccc(/C=N\NC(=O)CC(=O)NCCc2ccccc2)cc1 0.63%, COc1ccc(/C=N/NC(=O)CC(=O)NCCc2ccccc2)cc1OC 1.81%, COc1cc(/C=N/NC(=O)C(=O)NCc2ccco2)ccc1O 17.7%, CC(C(=O)Nc1ccc(S(=O)(=O)N2CCOCC2)cc1)N1CCN(c2ccccn2)CC1 (stereo not drawn) -2.88%, CCc1cc(C(=O)OC)c(NC(=O)CC2NCCNC2=O)s1 (stereo not drawn) 0.55%, OC(COc1ccccc1Br)CN1CCNCC1 (stereo not drawn) 1.5%, CC(C)OCC(O)CN1CCNCC1 (stereo not drawn) 5.48%, CC(C)CN(CC(C)C)C(=O)C12CCC(C)(C(=O)C1)C2(C)C (stereo not drawn) -15.8%, Cc1ccc(NC2CCCN(C(=O)c3cccs3)C2)cc1C (stereo not drawn) 22.5%, CCOc1ccc(OCc2ccc(C(=O)N3CCCC(C)C3)cc2)cc1 (stereo not drawn) 0.96%, Cc1ccc(NC(=O)CN2CCCCCC2)cc1Br 24.2%, CN1CCN(CC(=O)Nc2ccccc2Oc2ccccc2)CC1 4.33%, Cc1nccn1CC(=O)N/N=C/c1cc(Br)cs1 3.63%, CCCCCNCC(=O)Nc1cc(C(F)(F)F)ccc1OCCOC 29.2%, COc1ccccc1NC(=O)CN1CCN(c2ccccc2)CC1 3.59%, Cc1ccc(NC(=O)CN2CCCC2)cc1Br 30.6%, O=C(Cc1ccccc1)N/N=C/c1cc(Br)cs1 10.7%, COCCOc1ccc(C(F)(F)F)cc1NC(=O)c1ccc(C(F)(F)F)cc1 -6.51%, O=C(CNC(=O)c1ccccc1)NCC(O)c1ccc([N+](=O)[O-])cc1 (stereo not drawn) -4.75%, CCOCCCNC(=O)Cn1cnc2sc(C)c(S(=O)(=O)N3CCN(c4ncccn4)CC3)c2c1=O 2.97%

— PubChem BioAssay AID624330 (Southern Research Specialized Biocontainment Screening …, 2012)
